Experiment [1] in a line: qHTS Screen of the MIPE 4.0 Collection Against Ewings Sarcoma (TC71) (AID 1259253). Note: nearly all actives have a fitted effect of over 40% in size. Note: potency is the fitted concentration of half-maximal effect. The method, boiled down:
(§1)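 Here, cells in 5% FBS RPMI were exposed for two days (48 h) to compound dilutions added four hours after plating. ATP-based CellTiter-Glo luminescence measured viability, normalized to vehicle and no-cell blanks.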

A short description of experiment [2]: qHTS Screen of the MIPE 4.0 Collection Against Ewings Sarcoma (TC32) (AID 1259256). Note: nearly all actives have a fitted effect of over 45% in size. Note: potency is the fitted concentration of half-maximal effect. The method, boiled down:
as §1
(In general: In qHTS, concentration-response curves come from the screen itself.)

Experiment [3] can be described thus: Identifying Small Molecule Inhibitors of Pancreatic Cancer Stem Cells (A2780, Spheroid) (AID 1259357).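 Note: compound exposure lasted 48 h before the ATP luminescence read.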 To be noted: Potency: A2780 spheroid viability. The method, boiled down: (§2)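 Adherent (2D) versus sphere (3D) formats; spheres generated 14 d in SCM beforehand. Compound transferred by pin tool after 4 h, 48 h incubation, CellTiter-Glo endpoint.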
Experiment [4] is described as follows: Identifying Small Molecule Inhibitors of Pancreatic Cancer Stem Cells (SN12C, Adherent) (AID 1259358).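 Note: cell survival measured after 48 h of compound exposure.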 Note: potency is the fitted concentration of half-maximal effect. The gist of the method:
(§3)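 Luminescent ATP readout (CellTiter-Glo) quantifies surviving cells after a 48 h drug incubation. Normalization uses DMSO wells as no inhibition and media-only wells as full inhibition; bortezomib served as positive control.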

Experiment [5] in a line: P-glycoprotein substrates identified in KB-3-1 adenocarcinoma cell line, qHTS therapeutic library screen (AID 1346986). Note: nearly all actives have a fitted effect of over 60% in size. The method, boiled down: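 72 h cell-killing screen, 500 cells/well, CellTiter-Glo luminescence. Paired lines KB-3-1/KB-8-5-11; P-gp dependence checked by tariquidar co-treatment and HEK-293 MDR-19 versus empty-vector cells.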
A short description of experiment [6]: Identifying Small Molecule Inhibitors of Pancreatic Cancer Stem Cells (Panc1, Spheroid) (AID 1259359).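 Note: compound exposure lasted 48 h before reading.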 Note: potency is the fitted concentration of half-maximal effect. The method, boiled down:
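Cytotoxicity read by CellTiter-Glo luminescence after 48 h compound exposure at 37C; percent activity scaled between DMSO-treated cells and cell-free wells. Spheroid formats used cells pre-formed 14 days in stem cell media on hydrogel.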

Experiment [7] in a line: Identifying Small Molecule Inhibitors of Pancreatic Cancer Stem Cells (SN12C, Spheroid) (AID 1259360). Note: potency is the fitted concentration of half-maximal effect. To be noted: Potency: SN12C spheroid viability. The method, boiled down:
as §2

A short description of experiment [8]: Identifying Small Molecule Inhibitors of Pancreatic Cancer Stem Cells (A278, Adherent) (AID 1259361). Note: nearly all actives have a fitted effect of over 35% in size. The method, boiled down: as §3
The nature of experiment [9]: qHTS assay to identify small molecule inhibitors of chordoma cells - UCH-2 (AID 1259356). Note: series mostly up to about 46 µM.
Experiment [10] in a line: qHTS Screen of the MIPE 4.0 Collection Against Ewings Sarcoma (EW8) (AID 1259255). Note: nearly all actives have a fitted effect of over 35% in size. The method, boiled down: as §1

Inconclusive results are not listed. Active and inactive are the calls of the source. Calls come from the whole dose curve; as a rule, active = well fitted curve in the direction sought with a large enough effect; inconclusive = small, poorly fitted or top-dose-only effect, or another doubt; inactive = no such curve, though single readings can be large; an effect the other way counts as inactive or inconclusive.

Regarding `Cc1cc2c(cc1C1(c3ccc(C(=O)O)cn3)CC1)C(C)(C)CCC2(C)C`, the Potency result in experiment [1], in experiment [2], in [3], in [4] and in experiment [5] was “inactive” in each case.
For the compound `CCNC(=O)c1noc(-c2cc(C(C)C)c(O)cc2O)c1-c1ccc(CN2CCOCC2)cc1`, the Potency was 0.118 µM (active) in experiment [1], 0.059 µM (active) in experiment [2], 0.0105 µM (active) in experiment [4] and 0.0074 µM (active) in [7]. In experiment [6], the Potency result was “inactive”. Also, the IC50 (viability decrease) in [8] is 0.0037 µM (active).
`CCC[C@H](Nc1nc(-c2ccc(NC(=O)NCC)c(OC)c2)ncc1C)c1cccnc1`: the Potency in [1] was 0.0093 µM (active). Further, the Potency entry in experiment [2] was “inactive”.
Turning to `CC(=O)N1CCN(c2ccc(OCc3nn(C)c(C)c3-c3cccc4c(CCCOc5cc(C)c(Cl)c(C)c5)c(C(=O)O)n(Cc5cccnc5)c34)cc2)CC1`, the Potency in experiment [1] and in experiment [2] was 20.9 µM (active) in each case.
For `COc1ccc(-c2oc3c(CC=C(C)C)c(O)cc(O)c3c(=O)c2O)cc1`, the values for the Potency in experiment [1] and in [2] were 18.7 µM (active) and 23.5 µM (active), respectively.
Consider `O=C1Nc2ccc(I)cc2C1=Cc1cc(Br)c(O)c(Br)c1`, for which the values for the Potency in experiment [1] and in experiment [2] were 18.7 µM (active) and 20.9 µM (active), respectively.
Take `Cc1ccc(NC(=O)c2cccc(N(C)C)c2)cc1NC(=O)c1ccc(O)cc1`: the figures for the Potency in experiment [1] and in [2] were 0.526 µM (active) and 1.05 µM (active), respectively.
The corresponding values for `CN(C)CCOc1ccc(-c2nc(-c3ccc4c(c3)CCC4=NO)c(-c3ccncc3)[nH]2)cc1` are 26.4 µM (active) and 23.5 µM (active).
On to `CN1CCN2c3ncccc3Cc3ccccc3C2C1` (stereo not drawn), for which the Potency entry in [1] and in experiment [2] was “inactive” each time. The result in experiment [9] was inactive.
As to `Cc1nc(NC(=O)N2CCC[C@@H]2C(N)=O)sc1-c1csc(C(C)(C)C)n1`, the Potency in [1] and in experiment [2] was 6.62 µM (active) each time.
For the compound `CCn1c(-c2nonc2N)nc2cncc(CNC3CCNCC3)c21`, the Potency entry in [1] is “inactive”. Also, in [2], the Potency was 14.8 µM (active).
The corresponding values for `CN1CCC(COc2cnc(-c3cccc(Cn4nc(-c5cccc(C#N)c5)ccc4=O)c3)nc2)CC1` are 13.2 µM (active) and 20.9 µM (active).
The corresponding values for `O=C(Nc1cccc(C(F)(F)F)c1)Nc1cc(S(=O)(=O)NC2CC2)ccc1-c1ccsc1` are 20.9 µM (active) and 18.7 µM (active).
The corresponding values for `CCOc1ccccc1N=Nc1c(C)[nH]n(-c2nc(-c3ccccc3)cs2)c1=O` are 20.9 µM (active) and 11.8 µM (active).
With `COc1ccc(CCC(=O)Nc2nc3ccc(Cl)cc3s2)cc1OC`, the Potency was 18.7 µM (active) in experiment [1] and 13.2 µM (active) in experiment [2].
With `Cc1nn(Cc2ccccc2Cl)c(C)c1CN(C)CC(O)COc1ccc(Cl)cc1` (stereo not drawn), the Potency in experiment [1] and in experiment [2] was 23.5 µM (active) each time. Also, the Potency entry in experiment [4] and in [7] was “inactive” throughout.
As to `O=C(CC12CC3CC(CC(C3)C1)C2)Nc1cccc2nc(NCCNCCO)ccc12`, the Potency in experiment [1] was 7.43 µM (active); in experiment [2] it was 13.2 µM (active).
The corresponding values for `CC(C)(O)CC(=O)NCCn1ccc2ncnc(Nc3ccc(Oc4cccc(C(F)(F)F)c4)c(Cl)c3)c21` are 26.4 µM (active) and 26.4 µM (active).
The corresponding values for `COc1ccc(-c2cc(=O)c3c(O)cc(O[C@@H]4O[C@H](CO[C@@H]5O[C@@H](C)[C@H](O)[C@@H](O)[C@@H]5O)[C@@H](O)[C@H](O)[C@@H]4O)cc3o2)cc1O` are 18.7 µM (active) and 26.4 µM (active).
Consider `CNc1nc(-c2ccc3c(N)n[nH]c3c2)cc(N2C[C@@H](C(=O)NC3CCCCC3)CC[C@@H]2C)n1`, for which the Potency was 20.9 µM (active) in [1] and 6.62 µM (active) in experiment [2].
Turning to `COc1cc2nccc(Oc3ccc(NC(=O)Nc4cc(C)on4)c(Cl)c3)c2cc1OC`, the results for the Potency in experiment [1], in experiment [2] and in experiment [4] were 2.64 µM (active), 2.96 µM (active) and 16.6 µM (active), respectively.
Consider `CCc1cc(-c2n[nH]c(C)c2-c2ccc3c(c2)OCCO3)c(O)cc1O`, for which the Potency is 8.33 µM (active) in experiment [1] and 4.18 µM (active) in experiment [2].
As to `NS(=O)(=O)c1ccc(Nc2nc(OCC3CCCCC3)c3[nH]cnc3n2)cc1`, the Potency was 14.8 µM (active) in experiment [1] and 16.6 µM (active) in experiment [2].
For the compound `Cc1ccc(C(=O)N(CCCN)[C@@H](c2nc3cc(Cl)ccc3c(=O)n2Cc2ccccc2)C(C)C)cc1`, the Potency in experiment [1] was 0.0019 µM (active); in [6], 0.003 µM (active). Moreover, in experiment [2], the Potency result is “inactive”. For the same compound, in experiment [8], the IC50 (viability decrease) is 0.0047 µM (active).
As for `CN1C(=O)C[C@H](C(=O)N[C@@H](Cc2cnc[nH]2)C(=O)N2CCC[C@@H]2C(N)=O)NC1=O`, the Potency in experiment [1] was 20.9 µM (active). The Potency result in [5] was “inactive”.
As for `CN1CC(=O)NC1=NC(=O)Nc1cccc(Cl)c1`, the Potency entry in [10] and in experiment [2] was “inactive” throughout.
As for `Nc1[nH]nc2nnc(-c3c(-c4ccccc4)nn4ccccc34)cc12`, the Potency in experiment [1] was 8.33 µM (active); in [2], 11.8 µM (active). Besides, the Potency result in experiment [5] was “inactive”.
Regarding `COc1cc2c(cc1OC)CC(=O)N(CCCN(C)C[C@H]1Cc3cc(OC)c(OC)cc31)CC2`, in experiment [1], the Potency was 16.6 µM (active). In addition, the compound was called inactive in experiment [9]. The Potency entry in [4] and in experiment [7] was “inactive” throughout. In addition, the IC50 (viability decrease) entry in experiment [8] is “inactive”.

The values are drawn from PubChem BioAssay (NCATS).
